Test results from PubChem BioAssay AID588850 (Sanford-Burnham Center for Chemical Genomics, 2011).
The whole screen tested about 360,000 compounds, of which about 3,100 (0.86%) were called active. What follows is part of a selection rich in actives, with near analogues and random picks from the rest. Values without a mark were called inactive.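 The calls were made as follows: active = at least 50% inhibition at 5 µM, scaled per plate between neutral and stimulator controls; inactive = the rest.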

assay: NF-kB reporter blockers in CF airway cells – cell-based, GFP fluorescence, uHTS, primary screen (AID 588850); settings: KKLEB NF-kB-GFP reporter, PAF-induced, GFP fluorescence overnight; at 5 µM; hits give high values;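 also: PAF is a Pseudomonas aeruginosa culture filtrate used as stimulus; plate controls were PAF-stimulated DMSO wells for no effect and unstimulated DMSO wells for full effect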

First: CC(c1ccco1)N(C(=O)COc1ccccc1[N+](=O)[O-])c1ccccn1 (stereo not given)
Second: COC(=O)c1cc(C(=O)N(Cc2ccccc2)c2ccccn2)cc([N+](=O)[O-])c1
The inhibition of the first is higher: 8.2% for the first, 5% for the second.

First: CN(C)C(=O)Cn1c(=O)n(S(=O)(=O)c2ccccc2)c2ccccc21
Second: COc1ccc(C(CC(=O)c2ccccc2)S(=O)(=O)c2ccccc2)cc1 (stereo not given)
The inhibition of the first is higher: 5.9% for the first, -3.5% for the second.

First: COC(=O)[C@@H]1C[C@H]2CC[C@H](O)C[C@H]2N1Cc1ccc(N2CCN(C)CC2)cc1
Second: COc1ccc(N2CCN(S(=O)(=O)CCNC(=O)C34CC5CC(CC(C5)C3)C4)CC2)cc1
The inhibition of the first is higher: 0.1% for the first, -0.5% for the second.

First: CC(C(=O)N1CCc2ccccc21)N(C)CC(=O)Nc1ccc(F)cc1 (stereo not given)
Second: Cc1ccc(NC(=O)CSc2nnc(CNC(=O)c3ccccc3F)o2)cc1
The inhibition of the first is lower: -12% for the first, -6.4% for the second.

Compared with `COC1(C2=NCCN2)COc2ccccc2O1` (stereo not given), `CC1CCc2c(c3ccccc3[nH]c2=O)O1` (stereo not given) is lower in inhibition: 9.5% for the first, 0.4% for the second.

Compared with `COc1ccccc1/C=C/C=N/n1c(-c2ccc(Cl)cc2Cl)n[nH]c1=S`, `S=c1[nH]nc(-c2ccco2)n1/N=C/c1ccc(Br)s1` is higher in inhibition: 1.4% for the first, 5.5% for the second.

Going from `CC1CCCCC1NC(=O)Cn1cnc2c1c(=O)n(C)c(=O)n2C` (stereo not given) to `CC(C(=O)O)n1cnc2sc3c(c2c1=O)CCCC3` (stereo not given), the inhibition rises from 3.3% to 12.1%.

First: CC(C)c1nc(SCC(=O)NC(=O)NC(C)(C)C)n[nH]1
Second: CCOC(=O)c1c(C)[nH]c(C)c1C(=O)CSc1nc(N)cc(N)n1
The inhibition of the first is higher: -0.6% for the first, -5.9% for the second.

Going from `Cc1cccc(C)c1NC(=S)N(Cc1cccnc1)Cc1ccccc1Cl` to `Cc1cccc(C)c1NC(=O)CCS(=O)(=O)c1cccc2nsnc12`, the inhibition falls from -1.1% to -15.6%.

Going from `COc1cccc(CC(=O)N2CCCC(CCC(=O)N3CCN(c4ccccn4)CC3)C2)c1` (stereo not given) to `COc1cccc(N2CCN(CC(=O)Nc3ccnn3C3CCCC3)CC2)c1`, the inhibition falls from 12.7% to -19%.

Compared with `CC(C)c1ccc(CC(=O)N2CCC2(C)C(=O)NS(=O)(=O)c2ccc(C(C)(C)C)cc2)cc1` (stereo not given), `Cc1noc(C)c1C(=O)N1CCC1(C)C(=O)NS(=O)(=O)c1ccc(C#N)cc1` (stereo not given) is lower in inhibition: 3.4% for the first, 1.8% for the second.

Compared with `S=c1[nH]nc2c3c4c(sc3ncn12)CCCC4`, `O=C(Nc1cccnc1)c1noc2c1CCCCC2` is higher in inhibition: -4% for the first, -3.7% for the second.

Compared with `CN1CCN(c2ccc(NC(=O)c3cc(Cl)c4c(c3)OCCO4)cc2)CC1`, `Cn1cnnc1SCC(=O)Nc1ccc(N2CCOCC2)cc1` is higher in inhibition: -18.8% for the first, -8.2% for the second.

First: O=C(Nc1ccc(-n2cccn2)cc1)C1CCN(Cc2ccsc2)CC1
Second: O=C(NCCCN1CCN(c2ccc(F)cc2)CC1)Nc1ccc([N+](=O)[O-])cc1
The inhibition of the first is higher: 9.7% for the first, -19.1% for the second.

Going from `COc1ccc(-c2cc(C(=O)N(C)Cc3ccc(OC)c(OC)c3OC)c3ccccc3n2)cc1OC` to `COc1ccc(-c2cc(C(=O)N(C)CC(=O)Nc3ccccc3Cl)c3ccccc3n2)cc1OC`, the inhibition falls from 27% to 22.9%.

First: CC1Cn2c(nnc2-c2cccs2)S1 (stereo not given)
Second: CCn1c(SCC(=O)NC2CC2)nnc1-c1ccccc1OC
The inhibition of the first is higher: 9.9% for the first, -0.4% for the second.

Going from `O=C(O)C1CCCN(CCC=C(c2ccccc2)c2ccccc2)C1` (stereo not given) to `NCCCCC(C(=O)O)N(C(=O)OCc1ccccc1)C(=O)OCc1ccccc1` (stereo not given), the inhibition falls from 9.2% to 1.1%.

First: Cc1ccnc(NS(=O)(=O)c2ccc(NC(=O)c3ccc(S(=O)(=O)N(C)C)cc3)cc2)n1
Second: Cc1ccnc(NS(=O)(=O)c2ccc(NC(=O)c3oc4ccc(F)cc4c3C)cc2)n1
The inhibition of the first is lower: 2.1% for the first, 8.7% for the second.

First: CC1(C(=O)Nc2cccc3c2CCCC3)CCN1C(=O)CCc1ccc(Cl)cc1Cl (stereo not given)
Second: O=C(CCS(=O)(=O)c1ccccc1)Nc1nc2c(s1)CCCC2
The inhibition of the first is lower: -16% for the first, -2.5% for the second.

Going from `CC12CCC(=O)C=C1CCC1C2C(O)CC2(C)C1CCC2(O)C(O)CO` (stereo not given) to `CC(=O)O[C@]1(C(C)=O)CC[C@H]2[C@@H]3C=C(C)C4=CC(=O)CC[C@]4(C)[C@H]3CC[C@@]21C`, the inhibition rises from 24.8% to 39.9%.

Going from `Cc1ccc(CC(=O)Nc2cccc(C#N)c2)cc1` to `COc1ccc(/C(N)=N/OC(=O)Cc2ccccc2)cc1`, the inhibition falls from -4.9% to -28%.

Going from `O=C(COC(=O)Cn1cnc2ccccc2c1=O)NCC12CC3CC(CC(C3)C1)C2` to `CCCCOc1ccc(C(=O)NCC(=O)OCC(=O)N2CCN(S(=O)(=O)c3ccc(C)cc3C)CC2)cc1`, the inhibition rises from -1.8% to -0.3%.

First: O=C(c1ccc(Cl)c(S(=O)(=O)N2CCCCCC2)c1)N1CCN(c2ccc(O)cc2)CC1
Second: CN(C)S(=O)(=O)N1CCN(c2ccc([N+](=O)[O-])cc2)CC1
The inhibition of the first is lower: 2.4% for the first, 8.2% for the second.

Going from `c1ccc(-n2cccc2)c(N2CCCCC2)c1` to `C1=C(N2CCOCC2)/C(=C/c2nc3ccccc3[nH]2)CC1`, the inhibition falls from 5.6% to 0.9%.

Compared with `O=C(Nc1ccc(F)c([N+](=O)[O-])c1)C1CCCO1` (stereo not given), `CCCCC(=O)Nc1c2c(nn1-c1ccc([N+](=O)[O-])cc1)CS(=O)(=O)C2` is higher in inhibition: 4.8% for the first, 5.8% for the second.

First: COc1ccc(OC)c(C2N(c3ccccn3)C(=O)C3CCCN32)c1 (stereo not given)
Second: COc1cc(NC(=O)c2ccccc2NS(=O)(=O)c2ccc(Cl)s2)cc(OC)c1
The inhibition of the first is lower: -3.8% for the first, 49.7% for the second.

Going from `CC(=O)N(CN1C(=O)C2CC=CCC2C1=O)c1cccc(Cl)c1` (stereo not given) to `COc1ccc(N(C)C(=O)CCS(=O)(=O)c2cccc3nsnc23)cc1`, the inhibition rises from -5.3% to -4%.

Compared with `CCS(=O)(=O)c1ccc(C(=O)NC)c(Cl)c1Cl`, `Cc1ccc(S(=O)(=O)CCC(=O)OCC(=O)N(C)Cc2ccccc2)cc1` is higher in inhibition: 4.1% for the first, 7.6% for the second.

Going from `CCOC(=O)c1c(NC(=O)CSc2nccc(=O)[nH]2)sc(C)c1C` to `COC(=O)c1ccc(NC(=O)CSc2nncn2-c2cccnc2)cc1`, the inhibition rises from -8.3% to -0.4%.

Going from `CCCCN(C)c1ccc([N+](=O)[O-])cc1` to `CCCCc1nc2ccc(F)cc2cc1C`, the inhibition falls from -12.3% to -14.3%.

First: COc1ccccc1-c1nnc2n1N=C(c1ccc(OC(F)F)c(OCC3CC3)c1)CS2
Second: Cc1cc(-c2ccccc2)n2nc(C)c(-c3ccccc3)c2n1
The inhibition of the first is higher: 49.1% for the first, 5.2% for the second.

First: CCCCCCCCCCCCCCCC(=O)OC/C=C(C)/C=C/C=C(C)/C=C/C1=C(C)CCCC1(C)C
Second: COCCCN(C(=S)Nc1c(C)cc(C)cc1C)C(C)c1ccncc1 (stereo not given)
The inhibition of the first is lower: -16.9% for the first, -10.4% for the second.

First: NC1=NOC(=O)C1C1CCCCC1 (stereo not given)
Second: N#CC1(C#N)C(C(=O)C23CC4CC(CC(C4)C2)C3)C12CCOCC2 (stereo not given)
The inhibition of the first is higher: 25.2% for the first, 12.2% for the second.

Going from `COc1ccc(C(=NN)c2ccc(OC)cc2)cc1` to `COc1ccccc1C(=O)Nc1ccc(Nc2ccccc2)cc1`, the inhibition rises from -2.7% to 6.4%.

First: Fc1ccc(Nc2nnns2)cc1
Second: O=C(Nc1ccc(Cl)cc1)c1csc([C@@H]2O[C@H](CO)[C@H](O)[C@H](O)[C@H]2O)n1
The inhibition of the first is lower: -11.2% for the first, 13% for the second.

Going from `C=CCNC(=S)NNc1ncnc2sc3c(c12)CC(C)(C)OC3` to `Cc1ccc(NC(=S)Nc2ncccc2C)c(C)c1`, the inhibition falls from -2% to -2.7%.

`C=CCNC(=S)/N=c1/ccccn1Cc1ccccc1` gave an inhibition of -16.5%.

For `Cc1cc(-c2n[nH]c(=S)n2/N=C/C(Br)=C/c2ccccc2)n[nH]1`, the inhibition was 87.5% (active).
In the case of `c1nnc2c3c4c(sc3ncn12)CCC4`, the inhibition is reported as 59% (active).
With `C=CC(=O)Nc1ccc(Nc2ccnc(Nc3ccc(N4CCN(C)CC4)cc3)n2)cc1` the inhibition was 55.6% (active).
For `COc1ccc(CN(C)C(=O)c2cc(-c3ccc(C)cc3C)nc3ccccc23)c(OC)c1OC`, the inhibition was 67.1% (active).
In the case of `CC(=O)OCC(=O)C1(O)CCC2C3CC(C)C4=CC(=O)CCC4(C)C3C(O)CC21C` (stereo not given), the inhibition is reported as 73% (active).
In the case of `O=C1C=CC(=O)N1c1ccc(N2CCCCC2)cc1`, the inhibition is reported as 67% (active).
With `O=C(CCl)N(Cc1cccc([N+](=O)[O-])c1)c1cccc(Cl)c1` the inhibition was 90.5% (active).
With `CCOC(=O)c1c(C)[nH]c2c1-c1ccccc1C(=O)C2=O` the inhibition was 86.7% (active).
With `O=C1/C(=C\c2ccc([N+](=O)[O-])cc2)CS(=O)(=O)C/C1=C/c1ccc([N+](=O)[O-])cc1` the inhibition was 98.2% (active).
With `C=CCc1cc(S(=O)(=O)c2ccc(O)c(CC=C)c2)ccc1O` the inhibition was 60.6% (active).
For `COc1ccc(C2=Nn3c(nnc3-c3ccccc3OC)SC2)cc1OC1CCCC1`, the inhibition was 68.4% (active).
For `COc1ccc(C(C#N)=C2C=CC(=NO)c3ccccc32)cc1`, the inhibition was 84.7% (active).
For `CC[C@]1(O)CC2CN(CCc3c([nH]c4ccccc34)[C@@](C(=O)OC)(c3cc4c(cc3OC)N(C=O)[C@H]3[C@@](O)(C(=O)OC)[C@H](OC(C)=O)[C@]5(CC)C=CCN6CC[C@]43[C@@H]65)C2)C1` (stereo not given in full), the inhibition was 53.6% (active).
For `CC[C@]1(O)C[C@@H]2CN(CCc3c([nH]c4ccccc34)[C@@](C(=O)OC)(c3cc4c(cc3OC)N(C)[C@H]3[C@@](O)(C(=O)OC)[C@H](OC(C)=O)[C@]5(CC)C=CCN6CC[C@]43[C@@H]65)C2)C1`, the inhibition was 57.6% (active).
In the case of `COC(=O)c1ccc(NC(=O)c2ccccc2NS(=O)(=O)c2ccccc2)cc1`, the inhibition is reported as 59.8% (active).
With `Cc1cccc2sc(N(CCCN(C)C)C(=O)CCS(=O)(=O)c3ccccc3)nc12` the inhibition was 85.7% (active).
In the case of `COc1cccc2sc(N(CCCN(C)C)C(=O)CCS(=O)(=O)c3ccccc3)nc12`, the inhibition is reported as 88.4% (active).
